Experimental data taken from the supplement of paper PMC8728848.
The sample as a whole holds a higher share of the strongest signals than the screen did.

Key:
Assay in all cases: glycan array binding signal (z-score within array); higher = stronger binding
Conditions in all cases: glycan notation: IUPAC condensed, linker removed; mutation: D22R
[1] = target: Fuc(a1-2)Gal(b1-3)GlcNAc(b1-3)GalNAc
Outline: (§1)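 From the Consortium for Functional Glycomics database, 3228 arrays were curated, keeping only those whose protein sequence was available. Binding is given as a within-array Z-score averaged across arrays sharing a protein sequence and across linkers. Negative Z-scores can be read as non-binding.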

[2] = target: Fuc(a1-2)Gal(b1-3)[Fuc(a1-4)]GlcNAc(b1-2)Man(a1-3)[Fuc(a1-2)Gal(b1-3)[Fuc(a1-4)]GlcNAc(b1-2)Man(a1-6)]Man(b1-4)GlcNAc(b1-4)[Fuc(a1-6)]GlcNAc(b1-4)[Fuc(a1-6)]GlcNAc
Outline: as §1

Fuc(a1-2)Gal(b1-4)GlcNAc = target: Fuc(a1-2)Gal(b1-4)GlcNAc
Outline: as §1

[3] = target: Fuc(a1-2)Gal(b1-4)GlcNAc(b1-2)Man
Outline: as §1

[4] = target: Fuc(a1-2)[Gal(a1-3)]Gal(b1-4)GlcNAc(b1-3)GalNAc
Outline: as §1

[5] = target: Fuc(a1-2)[GalNAc(a1-3)]Gal(b1-3)GalNAc(b1-3)Gal(a1-4)Gal(b1-4)Glc
Outline: as §1

[6] = target: Fuc(a1-2)[GalNAc(a1-3)]Gal(b1-4)Glc
Outline: as §1

[7] = target: Fuc(a1-2)[GalNAc(a1-3)]Gal(b1-4)GlcNAc(b1-3)Gal(b1-4)GlcNAc
Outline: as §1

[8] = target: Fuc(a1-3)[Gal(b1-4)]GlcNAc6S
Outline: as §1

Gal(a1-2)Gal = target: Gal(a1-2)Gal
Outline: as §1

Gal(b1-3)Gal = target: Gal(b1-3)Gal
Outline: as §1

Gal(b1-3)GalNAc(b1-3)Gal = target: Gal(b1-3)GalNAc(b1-3)Gal
Outline: as §1

[9] = target: Gal(b1-3)GlcNAc(b1-3)Gal(b1-4)GlcNAc(b1-2)[Gal(b1-3)GlcNAc(b1-3)Gal(b1-4)GlcNAc(b1-6)]Man(a1-6)[Gal(b1-3)GlcNAc(b1-3)Gal(b1-4)GlcNAc(b1-2)Man(a1-3)]Man(b1-4)GlcNAc(b1-4)[Fuc(a1-6)]GlcNAc
Outline: as §1

[10] = target: Gal(b1-3)GlcNAc(b1-3)Gal(b1-4)GlcNAc(b1-3)Gal(b1-4)GlcNAc(b1-2)[Gal(b1-3)GlcNAc(b1-3)Gal(b1-4)GlcNAc(b1-3)Gal(b1-4)GlcNAc(b1-6)]Man(a1-6)[Gal(b1-3)GlcNAc(b1-3)Gal(b1-4)GlcNAc(b1-3)Gal(b1-4)GlcNAc(b1-2)Man(a1-3)]Man(b1-4)GlcNAc(b1-4)[Fuc(a1-6)]GlcNAc
Outline: as §1

[11] = target: Gal(b1-4)GlcNAc(a1-6)Gal(b1-4)GlcNAc
Outline: as §1

[12] = target: Gal(b1-4)GlcNAc(b1-2)Man(a1-3)[GlcNAc(b1-2)Man(a1-6)]Man(b1-4)GlcNAc(b1-4)GlcNAc
Outline: as §1

[13] = target: Gal(b1-4)GlcNAc(b1-2)Man(a1-6)[GlcNAc(b1-2)Man(a1-3)]Man(b1-4)GlcNAc(b1-4)GlcNAc
Outline: as §1

[14] = target: Gal(b1-4)GlcNAc(b1-3)Gal(b1-3)GalNAc
Outline: as §1

[15] = target: Gal(b1-4)GlcNAc(b1-3)Gal(b1-4)GlcNAc(b1-2)Man(a1-3)[Gal(b1-4)GlcNAc(b1-3)Gal(b1-4)GlcNAc(b1-2)Man(a1-6)]Man(b1-4)GlcNAc(b1-4)GlcNAc
Outline: as §1

[16] = target: Gal(b1-4)GlcNAc(b1-3)Gal(b1-4)GlcNAc(b1-2)[Gal(b1-4)GlcNAc(b1-3)Gal(b1-4)GlcNAc(b1-6)]Man(a1-6)[Gal(b1-4)GlcNAc(b1-3)Gal(b1-4)GlcNAc(b1-2)Man(a1-3)]Man(b1-4)GlcNAc(b1-4)[Fuc(a1-6)]GlcNAc
Outline: as §1

[17] = target: Gal(b1-4)GlcNAc(b1-3)Gal(b1-4)GlcNAc(b1-3)Gal(b1-4)GlcNAc(b1-2)Man(a1-3)[Gal(b1-4)GlcNAc(b1-3)Gal(b1-4)GlcNAc(b1-3)Gal(b1-4)GlcNAc(b1-2)Man(a1-6)]Man(b1-4)GlcNAc(b1-4)GlcNAc
Outline: as §1

[18] = target: Gal(b1-4)GlcNAc(b1-3)Gal(b1-4)GlcNAc(b1-3)Gal(b1-4)GlcNAc(b1-2)[Gal(b1-4)GlcNAc(b1-3)Gal(b1-4)GlcNAc(b1-3)Gal(b1-4)GlcNAc(b1-6)]Man(a1-6)[Gal(b1-4)GlcNAc(b1-3)Gal(b1-4)GlcNAc(b1-3)Gal(b1-4)GlcNAc(b1-2)Man(a1-3)]Man(b1-4)GlcNAc(b1-4)[Fuc(a1-6)]GlcNAc
Outline: as §1

[19] = target: Gal(b1-4)GlcNAc(b1-3)Gal(b1-4)GlcNAc(b1-3)[Gal(b1-4)GlcNAc(b1-3)Gal(b1-4)GlcNAc(b1-6)]GalNAc
Outline: as §1

[20] = target: Gal(b1-4)GlcNAc(b1-3)Gal(b1-4)GlcNAc(b1-6)[Gal(b1-3)]GalNAc
Outline: as §1

[21] = target: Gal(b1-4)GlcNAc(b1-6)Gal(b1-4)GlcNAc
Outline: as §1

[22] = target: Gal3S(b1-4)[Fuc(a1-3)]GlcNAc
Outline: as §1

B1: MpL2 (Macrolepiota procera) (protein)
chain: MSTQVSSGQTYKITNVKAGTVIRLSGEDNKSIIGYPYHSGKNQQWTFNWTGKAWTLRSASSGSYLGIEGTPADGTRLVAVNDPFEWHIWRDEANENAFRIFVPFTNYNLDLSGYGDTTPGTPVQLWWTWEGLHQTWTIDRP
Q: B1 was tested. Which “glycan array binding signal (z-score)” value [1] did it give?
A: The value was -0.233.

Q: And the “glycan array binding signal (z-score)” value [2]?
A: Its value is 0.051.

Q: And the “glycan array binding signal (z-score)” value (Fuc(a1-2)Gal(b1-4)GlcNAc)?
A: The value was -0.202.

Q: And the “glycan array binding signal (z-score)” value [3]?
A: Its value is 0.129.

Q: What about the “glycan array binding signal (z-score)” value [4] of the same binder?
A: The value was 0.092.

Q: What about the “glycan array binding signal (z-score)” value [5] of the same binder?
A: The value was -0.533.

Q: What about the “glycan array binding signal (z-score)” value [6] of the same binder?
A: The value was -0.092.

Q: And the “glycan array binding signal (z-score)” value [7]?
A: The value was -0.256.

Q: And the “glycan array binding signal (z-score)” value [8]?
A: Its value is 0.212.

Q: And the “glycan array binding signal (z-score)” value (Gal(a1-2)Gal)?
A: The value was -0.294.

Q: What about the “glycan array binding signal (z-score)” value (Gal(b1-3)Gal) of the same binder?
A: The value was 0.078.

Q: What about the “glycan array binding signal (z-score)” value (Gal(b1-3)GalNAc(b1-3)Gal) of the same binder?
A: Its value is -0.315.

Q: And the “glycan array binding signal (z-score)” value [9]?
A: Its value is 10.4.

Q: And the “glycan array binding signal (z-score)” value [10]?
A: The value was 10.8.

Q: And the “glycan array binding signal (z-score)” value [11]?
A: The value was 4.13.

Q: What about the “glycan array binding signal (z-score)” value [12] of the same binder?
A: Its value is -0.978.

Q: And the “glycan array binding signal (z-score)” value [13]?
A: Its value is -0.42.

Q: And the “glycan array binding signal (z-score)” value [14]?
A: The value was -0.633.

Q: What about the “glycan array binding signal (z-score)” value [15] of the same binder?
A: The value was 2.6.

Q: What about the “glycan array binding signal (z-score)” value [16] of the same binder?
A: Its value is 2.5.

Q: And the “glycan array binding signal (z-score)” value [17]?
A: The value was 2.57.

Q: And the “glycan array binding signal (z-score)” value [18]?
A: The value was 2.85.

Q: What about the “glycan array binding signal (z-score)” value [19] of the same binder?
A: The value was 2.76.

Q: And the “glycan array binding signal (z-score)” value [20]?
A: Its value is 1.3.

Q: What about the “glycan array binding signal (z-score)” value [21] of the same binder?
A: The value was -1.1.

Q: And the “glycan array binding signal (z-score)” value [22]?
A: Its value is -0.293.
